Laboratory results reported in PubChem BioAssay (Tox21).
A number with no mark means an inactive call. Calls of active or inactive are those of the source. The call rests on the fitted dose curve; in most records, active means well fitted curve in the direction sought with a large enough effect in the repeat runs; inconclusive means weak or mixed curves; inactive means flat fitted curve, though single readings scatter.

Test: qHTS assay to test for compound auto fluorescence at 535 nm (green) in HEK293 cell free culture (AID 720682)
Conditions: cell-free medium, green autofluorescence 485/535 nm, stronger effect = higher value; series mostly up to 91.3 µM; activity change: at the top concentration
Outline: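 Green-label autofluorescence (485 nm excitation, 535 nm emission) measured on compound added to cell-free culture medium (DMEM, 10% FBS). Output is expressed relative to fluorescein.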
On the % scale 0 is the no-effect control and ±100 the full control effect.

In order of falling “activity change” value:
1. Cc1cc(N)no1  0.237% [at 95.7 µM]
2. C=C(C)C(=O)OCCOC1CC2CC1C1C=CCC21 (centres undefined)  -0.0256% [at 95.7 µM]
3. Cc1cccc(N)n1  -0.0429% [at 95.7 µM]
4. C/C(Cl)=C/CCl  -0.0477% [at 95.7 µM]
5. CC(C)(O)CCCC1=CCC(C=O)CC1 (centres undefined)  -0.065% [at 95.7 µM]
6. C=C(C)C(=O)OCCCC  -0.0712% [at 95.7 µM]

In order of falling “activity change” value:
1. COc1cc(OC)cc(OC)c1  0.146% [at 46 µM]
2. CCOC(=O)COc1ccc2c(C)c(CCN(CC)CC)c(=O)oc2c1Cl  0.0522% [at 46 µM]
3. COc1cc(C(=O)NC2CCCNC2)cc(OC)c1OC (centres undefined)  0.0498% [at 46 µM]
4. CCN1CCN(C(=O)N[C@@H](C(=O)N[C@@H]2C(=O)N3C(C(=O)O)=C(CSc4nnnn4C)CS[C@H]23)c2ccc(O)cc2)C(=O)C1=O  0.0033% [at 46 µM]
5. CC(O)CCCCn1c(=O)c2c(ncn2C)n(C)c1=O (centres undefined)  -0.0491% [at 46 µM]
6. CCCOc1ccc(C(=O)OCCN(CC)CC)cc1N  -0.0814% [at 46 µM]
7. O=C(O)/C=C(\CC(=O)O)C(=O)O  -0.122% [at 46 µM]

In order of falling “activity change” value:
1. COC(=O)c1ccccc1Cl  0.13%
2. CCCc1ccc(O)c(OC)c1  0.101%
3. CC1(C)C(=O)C(C)(C)C1=O  0.0869%
4. Cc1cc(O)c(Cl)cc1C  0.0701%
5. c1coc(Cn2cccc2)c1  0.0665%
6. CC/C=C/CCCCCCCCCCOC(C)=O  0.0634%
7. CC(C)=CCC/C(C)=C\C#N  0.0507%
8. Cc1nc2ccc(Cl)cc2[nH]1  0.0388%
9. C=CCOC(=O)CCCCCCCC  0.0276%
10. NNC(=O)OCc1ccccc1  0.0143%
11. CCCCc1ccc(Cl)cc1  -0.0388%
12. CCCCCCCC(=O)N(C)C  -0.0415%
13. CC(C)C(C)C  -0.0435%
14. CC(=O)c1c(C)cc(C(C)(C)C)cc1C  -0.0465%
15. C=COCCCCO  -0.0564%
16. CC/C=C\CCOC(=O)c1ccccc1  -0.0862%
17. CC(CN1CC(=O)NC(=O)C1)N1CC(=O)NC(=O)C1 (centres undefined)  -0.146%
18. CC(C)(C)c1ccc(N)cc1  -0.384%

For `C[C@@H]1NC(=O)[C@@H](N)CNC(=O)[C@H](C2CCNC(N)=N2)NC(=O)/C(=C/NC(N)=O)NC(=O)[C@H](CNC(=O)C[C@@H](N)CCCN)NC1=O` (some centres undefined), the outcome was “inactive”.

In order of rising activity change:
1. C[C@@H]1CC[C@@]2(OC1)O[C@H]1C[C@H]3[C@@H]4CC[C@H]5C[C@@H](O)CC[C@]5(C)[C@H]4CC(=O)[C@]3(C)[C@H]1[C@@H]2C  -0.0372% [at 18.6 µM]
2. COc1cnc(NS(=O)(=O)c2ccc(N)cc2)nc1  -0.0115% [at 18.6 µM]
